Measurements taken from the supplement of paper PMC10849652.
Of roughly 7,900 targets only a part is listed; those with a hit were picked by preference. About 0.6% of all pairs of compound and target were hits. Unmarked numbers belong to inactive results.

Legend:
Assay in all cases: log2 fold change, soluble protein after heating vs DMSO (PISA); higher = thermal stabilisation; K562 cells, 10 uM, 30 min; active = over 0.2 and 3.5 SD of the protein, either way, in both replicates (recomputed)
[1] = compound: CC1=C(C=C(C=C1)NC(=O)C2=CC(=CC=C2)C(C)(C)C#N)NC3=CC4=C(C=C3)N=CN(C4=O)C
Summary of the method: (§1)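 K562 cells at 2×10^6 cells/mL were given 10 μM compound for 30 min. Aliquots then went through 3 min of heating across 48°C-58°C, were pooled, and were extracted in PBS with 0.5% NP-40 at 4°C, and the supernatant after 21,000xg for 90 min was quantified by TMTpro 16plex LC-MS/MS with channel sums equalised. Thermal stability relative to control samples, from duplicates, is given as log2 fold change.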

[2] = compound: CC1=C(C=C(C=C1)NC(=O)C2=CC(=CC=C2)N(C)C)NC(=O)C3=CC=C(C=C3)O
Summary of the method: as §1

[3] = compound: CC1=CC=C(C=C1)SC2=C3C=C(SC3=CN=C2)C(=O)N
Summary of the method: as §1

[4] = compound: CC1=NC(=CC=C1)C2=C(N=C(N2)C(C)(C)C)C3=CC4=NC=CN=C4C=C3
Summary of the method: as §1

Nexturastat A = compound: CCCCN(Cc1ccc(C(=O)NO)cc1)C(=O)Nc1ccccc1 [Nexturastat A]
Summary of the method: as §1

vemurafenib = compound: CCCS(=O)(=O)Nc1ccc(F)c(C(=O)c2c[nH]c3ncc(-c4ccc(Cl)cc4)cc23)c1F [vemurafenib]
Summary of the method: as §1

[5] = compound: CCCS(=O)(=O)Nc1ccc(F)c(C(=O)c2c[nH]c3ncc(Cl)cc23)c1F
Summary of the method: as §1

[6] = compound: CCCc1cc(C)[nH]c(=O)c1CNC(=O)c1cc(-c2ccnc(N3CCN(C)CC3)c2)cc2c1cnn2C(C)C
Summary of the method: as §1

givinostat = compound: CCN(CC)Cc1ccc2cc(COC(=O)Nc3ccc(C(=O)NO)cc3)ccc2c1 [givinostat]
Summary of the method: as §1

barasertib = compound: CCN(CCCOc1ccc2c(Nc3cc(CC(=O)Nc4cccc(F)c4)[nH]n3)ncnc2c1)CCOP(=O)(O)O [barasertib]
Summary of the method: as §1

[7] = compound: CC[C@@H]1C(=O)N(C)c2cnc(Nc3ccc(C(=O)NC4CCN(C)CC4)cc3OC)nc2N1C1CCCC1
Summary of the method: as §1

volasertib = compound: CC[C@@H]1C(=O)N(C)c2cnc(Nc3ccc(C(=O)N[C@H]4CC[C@H](N5CCN(CC6CC6)CC5)CC4)cc3OC)nc2N1C(C)C [volasertib]
Summary of the method: as §1

[8] = compound: CC[C@H](C)N1C=C(C2=C(C=C(C=C21)C3=CN=C(C=C3)N4CCNCC4)C(=O)NCC5=C(C=C(NC5=O)C)C)C
Summary of the method: as §1

epoxomicin = compound: CC[C@H](C)[C@@H](C(=O)N[C@@H]([C@@H](C)O)C(=O)N[C@@H](CC(C)C)C(=O)[C@]1(CO1)C)NC(=O)[C@H]([C@@H](C)CC)N(C)C(=O)C [epoxomicin]
Summary of the method: as §1

[9] = compound: CCn1c(C(=O)N(C2CC2)C2CC2)cc2c3c(ncn3C)c(Nc3cc(C)n(C)n3)nc21
Summary of the method: as §1

[10] = compound: CCn1cc(-c2ccnc3[nH]c(-c4cccc(CN(C)C)c4)cc23)c(-c2ccc(NC(=O)N(C)C)cc2)n1
Summary of the method: as §1

[11] = compound: CN(C)CC(=O)Nc1ccc2[nH]c(=O)c3ccccc3c2c1
Summary of the method: as §1

rosiglitazone = compound: CN(CCOC1=CC=C(C=C1)C[C@H]2C(=O)NC(=O)S2)C3=CC=CC=N3 (racemic) [rosiglitazone]
Summary of the method: as §1

[12] = compound: CN1C2=C(C3=C1C(=O)N(N=C3)CC4=CC(=CC=C4)N)SC(=C2)S(=O)C
Summary of the method: as §1

[13] = compound: CN1CCC(CNc2ccc3ncc(-c4cccc(OC(F)(F)F)c4)n3n2)CC1
Summary of the method: as §1

Chain of UniProt Q9Y6K0 (Q9Y6K0 whole entry, looked up): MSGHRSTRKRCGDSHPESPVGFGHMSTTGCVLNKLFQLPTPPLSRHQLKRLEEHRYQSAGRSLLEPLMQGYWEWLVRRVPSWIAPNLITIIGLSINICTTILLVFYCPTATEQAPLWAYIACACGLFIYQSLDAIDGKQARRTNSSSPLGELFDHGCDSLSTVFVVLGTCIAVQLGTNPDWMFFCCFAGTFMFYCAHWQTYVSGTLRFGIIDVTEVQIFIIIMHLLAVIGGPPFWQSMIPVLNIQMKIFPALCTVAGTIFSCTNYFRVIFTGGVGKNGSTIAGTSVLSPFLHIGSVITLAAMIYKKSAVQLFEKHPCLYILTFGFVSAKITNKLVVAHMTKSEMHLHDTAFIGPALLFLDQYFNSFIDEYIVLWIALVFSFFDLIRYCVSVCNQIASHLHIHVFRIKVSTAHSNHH
Chain of UniProt P45973 (P45973 whole entry, looked up): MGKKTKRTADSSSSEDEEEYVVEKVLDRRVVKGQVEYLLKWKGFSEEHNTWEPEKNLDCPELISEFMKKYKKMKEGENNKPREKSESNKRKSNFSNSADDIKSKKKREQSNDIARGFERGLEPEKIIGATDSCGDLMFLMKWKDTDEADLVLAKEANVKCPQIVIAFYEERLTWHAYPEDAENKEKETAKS
Chain of UniProt P27708 (P27708 whole entry, looked up): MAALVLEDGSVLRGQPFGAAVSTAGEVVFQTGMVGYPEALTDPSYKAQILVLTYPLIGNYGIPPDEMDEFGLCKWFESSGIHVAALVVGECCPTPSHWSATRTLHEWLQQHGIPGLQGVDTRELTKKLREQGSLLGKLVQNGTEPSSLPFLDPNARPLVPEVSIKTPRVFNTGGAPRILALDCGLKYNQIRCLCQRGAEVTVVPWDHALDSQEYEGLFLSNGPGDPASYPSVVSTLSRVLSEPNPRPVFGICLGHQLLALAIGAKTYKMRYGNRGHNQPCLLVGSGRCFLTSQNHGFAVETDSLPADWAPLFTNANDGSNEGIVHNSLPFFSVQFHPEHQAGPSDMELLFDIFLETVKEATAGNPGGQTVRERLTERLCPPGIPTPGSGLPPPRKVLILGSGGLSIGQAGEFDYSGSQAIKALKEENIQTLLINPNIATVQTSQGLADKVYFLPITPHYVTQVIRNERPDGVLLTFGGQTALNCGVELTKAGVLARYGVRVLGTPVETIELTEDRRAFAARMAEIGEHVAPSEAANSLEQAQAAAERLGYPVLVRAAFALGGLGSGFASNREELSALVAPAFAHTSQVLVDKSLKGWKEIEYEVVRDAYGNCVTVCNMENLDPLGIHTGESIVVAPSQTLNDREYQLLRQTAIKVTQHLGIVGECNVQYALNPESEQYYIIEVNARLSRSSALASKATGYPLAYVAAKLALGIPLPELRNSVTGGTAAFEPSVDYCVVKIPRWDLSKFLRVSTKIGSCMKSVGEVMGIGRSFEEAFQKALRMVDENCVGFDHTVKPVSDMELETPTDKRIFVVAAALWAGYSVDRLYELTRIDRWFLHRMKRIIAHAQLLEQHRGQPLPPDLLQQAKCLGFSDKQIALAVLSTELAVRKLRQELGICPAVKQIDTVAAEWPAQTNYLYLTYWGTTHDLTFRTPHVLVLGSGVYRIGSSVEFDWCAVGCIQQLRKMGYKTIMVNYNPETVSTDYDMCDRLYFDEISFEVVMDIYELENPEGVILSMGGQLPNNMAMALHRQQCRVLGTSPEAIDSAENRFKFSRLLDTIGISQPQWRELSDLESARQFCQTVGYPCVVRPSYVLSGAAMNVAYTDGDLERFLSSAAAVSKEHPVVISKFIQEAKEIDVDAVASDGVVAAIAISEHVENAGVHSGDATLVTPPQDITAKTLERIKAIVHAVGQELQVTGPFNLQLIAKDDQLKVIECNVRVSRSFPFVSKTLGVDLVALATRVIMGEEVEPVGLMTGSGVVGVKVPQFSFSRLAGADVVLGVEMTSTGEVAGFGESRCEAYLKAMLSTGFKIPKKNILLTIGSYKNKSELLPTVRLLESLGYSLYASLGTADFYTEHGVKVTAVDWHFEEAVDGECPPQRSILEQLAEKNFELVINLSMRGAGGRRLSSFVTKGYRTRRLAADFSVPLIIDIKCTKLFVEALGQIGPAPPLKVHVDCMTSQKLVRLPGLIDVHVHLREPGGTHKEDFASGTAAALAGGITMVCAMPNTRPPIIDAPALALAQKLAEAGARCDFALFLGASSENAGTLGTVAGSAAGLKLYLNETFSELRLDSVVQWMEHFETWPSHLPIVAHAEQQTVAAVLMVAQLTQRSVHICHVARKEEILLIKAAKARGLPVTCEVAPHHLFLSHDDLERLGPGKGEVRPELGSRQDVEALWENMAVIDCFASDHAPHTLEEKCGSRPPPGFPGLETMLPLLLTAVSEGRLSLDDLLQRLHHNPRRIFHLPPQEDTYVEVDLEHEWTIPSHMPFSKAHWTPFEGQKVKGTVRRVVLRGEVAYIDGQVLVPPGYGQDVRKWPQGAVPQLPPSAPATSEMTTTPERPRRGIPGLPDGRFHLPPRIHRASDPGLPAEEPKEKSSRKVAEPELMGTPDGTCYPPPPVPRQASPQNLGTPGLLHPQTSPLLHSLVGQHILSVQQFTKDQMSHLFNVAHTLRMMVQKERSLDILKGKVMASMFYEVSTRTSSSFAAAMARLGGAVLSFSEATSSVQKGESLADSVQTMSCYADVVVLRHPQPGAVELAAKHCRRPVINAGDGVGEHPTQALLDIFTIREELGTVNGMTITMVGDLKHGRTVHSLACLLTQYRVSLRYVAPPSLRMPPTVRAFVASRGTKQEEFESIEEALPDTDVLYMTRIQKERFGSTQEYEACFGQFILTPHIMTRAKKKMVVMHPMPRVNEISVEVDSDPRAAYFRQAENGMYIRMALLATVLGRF
Chain of UniProt O76031 (O76031 whole entry, looked up): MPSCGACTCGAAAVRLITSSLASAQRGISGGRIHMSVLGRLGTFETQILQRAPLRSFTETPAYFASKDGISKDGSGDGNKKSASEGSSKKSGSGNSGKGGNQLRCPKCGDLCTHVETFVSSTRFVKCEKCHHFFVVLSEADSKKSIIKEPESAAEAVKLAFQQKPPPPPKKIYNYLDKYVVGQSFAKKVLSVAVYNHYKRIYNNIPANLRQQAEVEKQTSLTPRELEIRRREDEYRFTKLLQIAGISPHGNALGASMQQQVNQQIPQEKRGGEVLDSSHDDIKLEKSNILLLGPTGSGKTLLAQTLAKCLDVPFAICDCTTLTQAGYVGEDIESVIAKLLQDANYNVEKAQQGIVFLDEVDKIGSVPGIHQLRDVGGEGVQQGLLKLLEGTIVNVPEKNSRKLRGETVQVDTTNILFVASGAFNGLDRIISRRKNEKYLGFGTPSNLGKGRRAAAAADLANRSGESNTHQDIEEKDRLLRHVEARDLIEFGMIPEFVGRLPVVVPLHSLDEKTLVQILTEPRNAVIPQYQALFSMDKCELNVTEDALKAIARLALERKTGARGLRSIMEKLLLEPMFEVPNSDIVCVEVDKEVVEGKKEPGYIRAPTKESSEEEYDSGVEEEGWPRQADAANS
Chain of UniProt Q96KP4 (Q96KP4 whole entry, looked up): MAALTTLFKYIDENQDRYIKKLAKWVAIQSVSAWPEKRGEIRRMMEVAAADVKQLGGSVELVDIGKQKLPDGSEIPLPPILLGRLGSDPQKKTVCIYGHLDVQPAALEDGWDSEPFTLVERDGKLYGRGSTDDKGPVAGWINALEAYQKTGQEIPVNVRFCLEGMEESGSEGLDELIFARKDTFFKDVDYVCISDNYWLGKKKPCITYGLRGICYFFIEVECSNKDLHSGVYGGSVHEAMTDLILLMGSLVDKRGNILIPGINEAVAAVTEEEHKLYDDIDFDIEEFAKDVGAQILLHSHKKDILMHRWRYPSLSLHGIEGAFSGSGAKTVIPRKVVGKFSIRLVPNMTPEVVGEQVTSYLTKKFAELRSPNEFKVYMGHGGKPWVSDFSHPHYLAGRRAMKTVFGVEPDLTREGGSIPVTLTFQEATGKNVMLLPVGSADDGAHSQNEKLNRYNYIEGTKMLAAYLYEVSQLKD
Chain of UniProt P05937 (P05937 whole entry, looked up): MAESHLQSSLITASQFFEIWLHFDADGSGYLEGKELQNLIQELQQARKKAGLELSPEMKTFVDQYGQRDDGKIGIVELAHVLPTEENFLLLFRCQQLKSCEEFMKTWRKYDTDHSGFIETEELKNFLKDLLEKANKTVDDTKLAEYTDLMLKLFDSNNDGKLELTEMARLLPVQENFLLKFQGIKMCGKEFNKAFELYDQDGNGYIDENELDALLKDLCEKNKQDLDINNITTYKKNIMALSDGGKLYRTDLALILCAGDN
Chain of UniProt Q9UIV1 (Q9UIV1 whole entry, looked up): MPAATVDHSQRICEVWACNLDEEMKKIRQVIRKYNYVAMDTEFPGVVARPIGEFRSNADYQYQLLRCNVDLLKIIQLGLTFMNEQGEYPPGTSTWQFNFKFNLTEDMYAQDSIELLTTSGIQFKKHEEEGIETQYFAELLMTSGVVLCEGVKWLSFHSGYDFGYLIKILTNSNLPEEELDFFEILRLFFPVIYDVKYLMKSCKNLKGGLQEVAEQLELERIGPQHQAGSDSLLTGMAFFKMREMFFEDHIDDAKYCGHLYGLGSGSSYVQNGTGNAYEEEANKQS
Chain of UniProt P16152 (P16152 whole entry, looked up): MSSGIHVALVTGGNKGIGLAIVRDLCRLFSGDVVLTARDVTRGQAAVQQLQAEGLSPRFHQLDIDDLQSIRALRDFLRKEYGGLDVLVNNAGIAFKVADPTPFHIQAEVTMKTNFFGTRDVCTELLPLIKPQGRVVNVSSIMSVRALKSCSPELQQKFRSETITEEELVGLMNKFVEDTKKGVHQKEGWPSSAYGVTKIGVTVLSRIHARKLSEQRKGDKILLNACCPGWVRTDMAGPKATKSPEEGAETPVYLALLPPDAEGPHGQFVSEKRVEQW
Chain of UniProt Q9Y6H1 (Q9Y6H1 whole entry, looked up): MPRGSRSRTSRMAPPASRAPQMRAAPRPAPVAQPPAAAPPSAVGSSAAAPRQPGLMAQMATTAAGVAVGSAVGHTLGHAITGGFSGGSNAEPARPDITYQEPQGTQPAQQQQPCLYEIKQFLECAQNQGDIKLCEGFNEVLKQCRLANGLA

Row | Target | log2 fold change [1] | log2 fold change [2] | log2 fold change [3] | log2 fold change [4] | log2 fold change (Nexturastat A) | log2 fold change (vemurafenib) | log2 fold change [5] | log2 fold change [6] | log2 fold change (givinostat) | log2 fold change (barasertib) | log2 fold change [7] | log2 fold change (volasertib) | log2 fold change [8] | log2 fold change (epoxomicin) | log2 fold change [9] | log2 fold change [10] | log2 fold change [11] | log2 fold change (rosiglitazone) | log2 fold change [12] | log2 fold change [13]
1 | CAD (UniProt P27708) | -0.047 | -0.009 | 0.027 | 0.012 | 0 | -0.041 | -0.018 | -0.078 | 0.008 | 0.002 | 0.006 | 0.009 | 0.019 | 0.034 | -0.169 | -0.08 | 0.022 | 0.032 | -0.028 | -0.458 (active)
2 | COQ9 (UniProt O75208) | 0.016 | 0.045 | 0.054 | 0.064 | -0.266 (active) | 0.041 | -0.004 | -0.006 | -0.006 | 0.046 | -0.04 | -0.05 | 0.001 | -0.041 | -0.022 | 0.002 | 0.018 | 0.025 | -0.057 | -0.135
3 | CBX5 (UniProt P45973) | 0.051 | 0.029 | 0.073 | 0.113 | 0.027 | 0.045 | 0.085 | -0.051 | 0.043 | -0.05 | -0.033 | -0.128 | 0.048 | -0.022 | -0.034 | -0.057 | -0.034 | -0.012 | -0.121 | -0.003
4 | CDC42BPB (UniProt Q9Y5S2) | -0.073 | -0.07 | -0.034 | -0.072 | 0.052 | -0.046 | -0.034 | 0.079 | -0.096 | -0.087 | 0.171 | 0.051 | -0.105 | -0.065 | 0.008 | 0.062 | 0.046 | 0.049 | 0.048 | -0.195
5 | C19orf53 (UniProt Q9UNZ5) | 0.056 | 0.016 | -0.065 | -0.196 | 0.184 | -0.189 | -0.044 | 0.146 | 0.021 | -0.096 | 0.205 | 0.412 | 0.045 | -0.264 | 0.104 | 0.239 | -0.189 | -0.182 | 0.34 | 0.2
6 | CHCHD1 (UniProt Q96BP2) | -0.02 | -0.119 | 0.279 | 0.008 | 0.141 | -0.044 | 0.024 | -0.747 | 0.013 | -0.105 | -0.054 | -0.32 | -0.001 | -0.026 | -0.028 | -0.009 | 0.02 | 0.035 | 0.033 | -0.191
7 | CALB1 (UniProt P05937) | -0.004 | 0.032 | 0.027 | 0.042 | -0.023 | 0.057 | 0.019 | 0.011 | -0.031 | 0.037 | -0.123 | -0.092 | -0.007 | 0.043 | 0.003 | 0.05 | 0.016 | 0.027 | -0.039 | -0.282 (active)
8 | CNOT7 (UniProt Q9UIV1) | 0.046 | -0.043 | 0.075 | 0.014 | 0.048 | -0.068 | 0.053 | -0.011 | -0.026 | 0.004 | -0.086 | -0.305 (active) | -0.049 | -0.053 | -0.16 | -0.052 | -0.121 | -0.04 | 0.021 | -0.082
9 | CLCN3 isoform 2 (UniProt P51790) | -0.055 | 0.002 | 0.008 | 0.061 | -0.026 | 0 | 0.03 | -0.023 | 0.029 | -0.006 | -0.047 | -0.113 | 0.026 | 0.003 | 0.018 | -0.032 | 0.024 | 0.001 | -0.028 | -0.079
10 | CLPX (UniProt O76031) | 0.022 | -0.013 | -0.008 | 0.012 | 0 | -0.011 | -0.013 | -0.002 | 0.02 | -0.013 | 0.039 | 0.192 | -0.06 | -0.019 | -0.03 | -0.022 | 0.026 | -0.009 | -0.01 | 0.072
11 | CNDP2 (UniProt Q96KP4) | 0.021 | -0.013 | 0.04 | 0.043 | -0.131 | 0.016 | 0.003 | -0.052 | -0.087 | -0.004 | -0.037 | 0.014 | -0.003 | -0.012 | 0.014 | -0.1 | -0.002 | 0.016 | -0.103 | -0.149
12 | CMTR1 (UniProt Q8N1G2) | -0.012 | -0.003 | -0.021 | 0.083 | -0.069 | 0.03 | 0.005 | -0.004 | -0.062 | 0.054 | -0.053 | -0.199 | 0.024 | 0.039 | -0.01 | -0.049 | 0.038 | 0.03 | -0.055 | -0.037
13 | CEPT1 (UniProt Q9Y6K0) | 0.048 | 0.068 | 0.005 | 0.069 | -0.123 | 0.123 | 0.016 | -0.122 | -0.023 | 0.013 | -0.186 | -0.231 | -0.066 | -0.043 | 0.039 | -0.025 | 0.059 | 0.067 | -0.072 | 0.03
14 | CBR1 (UniProt P16152) | 0.006 | -0.023 | 0.005 | 0.038 | -0.032 | -0.001 | 0.074 | 0.051 | 0.005 | 0.025 | -0.001 | -0.041 | -0.017 | 0.06 | -0.006 | 0 | 0.005 | 0.013 | -0.077 | 0.077
15 | CES2 isoform 4 (UniProt O00748) | -0.003 | -0.072 | 0.005 | -0.065 | 0.058 | -0.029 | -0.105 | 0.003 | 0.021 | 0.022 | 0.033 | 0.108 | 0.1 | -0.168 | 0.187 | -0.012 | -0.02 | 0.023 | 0.034 | 0.054
16 | CHCHD2 (UniProt Q9Y6H1) | 0.019 | -0.037 | 0.282 | 0.004 | -0.047 | -0.028 | -0.019 | -0.09 | -0.042 | 0.008 | 0.04 | 0.103 | -0.034 | 0.026 | -0.027 | -0.055 | -0.004 | 0.04 | -0.058 | 0.044
